Data as given in PubChem BioAssay (Tox21).
Inconclusive results are not listed. The source made the active and inactive calls. The call rests on the fitted dose curve; in most records, active means well fitted curve in the direction sought with a large enough effect in the repeat runs; inconclusive means weak or mixed curves; inactive means no such curve, though single readings can be large; an effect the other way counts as inactive or inconclusive.

Legend:
[1] = A CellTox Green Cytotoxicity Assay to monitor cytotoxicity in HEK293 cells - 24 hour (AID 1224875); further: series mostly up to about 77 µM; nearly all actives have a fitted effect of over 45% in size
How it was run: (§1)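 Fluorescence intensity, read at 0, 8, 16, 24, 32 and 40 h of compound treatment, reflected dye binding to DNA of dead HEK293 cells; compounds (23 nL, DMSO) were added 5 h after plating cells with reagent.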

[2] = A CellTox Green Cytotoxicity Assay to monitor cytotoxicity in HepG2 cells - 16 hour (AID 1224876); further: nearly all actives have a fitted effect of over 45% in size
How it was run: (§2)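 Using 1536-well format, dye-containing HepG2 suspension was seeded, allowed 5 h at 37 C/5% CO2, dosed by pintool with compounds, positive and negative controls, and imaged for fluorescence across 40 h.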

[3] = qHTS RealTime-Glo MT Cell Viability Assay in HepG2 cells - 32 hour (AID 1224877); further: nearly all actives have a fitted effect of over 55% in size
How it was run: (§3)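 Viability was tracked continuously by NanoLuc luminescence from prosubstrate reduced by living HepG2 cells, at successive time points over 40 h of compound exposure. Cells with reagent were preincubated 5 h at 37 °C before compound addition.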

[4] = A CellTox Green Cytotoxicity Assay to monitor cytotoxicity in HepG2 cells - 24 hour (AID 1224878); further: nearly all actives have a fitted effect of over 45% in size; further: potency means the concentration at half of the fitted maximal effect
How it was run: as §2

[5] = A CellTox Green Cytotoxicity Assay to monitor cytotoxicity in HepG2 cells - 40 hour (AID 1224879); further: nearly all actives have a fitted effect of over 40% in size; further: potency means the concentration at half of the fitted maximal effect
How it was run: as §2

[6] = qHTS RealTime-Glo MT Cell Viability Assay in HEK293 cells - 0 hour (AID 1224880); further: nearly all actives have a fitted effect of over 45% in size; further: potency means the concentration at half of the fitted maximal effect; on activity change, negative = cytotoxicity: top concentration of the series differs between compounds
How it was run: (§4)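 Viable HEK293 cells reduce a cell-permeant prosubstrate; the product diffuses out and is consumed by NanoLuc in the medium to give light. Compounds went in after a 5 h incubation and plates were read over the treatment course.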

[7] = A CellTox Green Cytotoxicity Assay to monitor cytotoxicity in HEK293 cells - 32 hour (AID 1224881); further: nearly all actives have a fitted effect of over 40% in size
How it was run: as §1

[8] = A CellTox Green Cytotoxicity Assay to monitor cytotoxicity in HepG2 cells - 0 hour (AID 1224882); further: nearly all actives have a fitted effect of over 35% in size
How it was run: as §2

[9] = A CellTox Green Cytotoxicity Assay to monitor cytotoxicity in HepG2 cells - 32 hour (AID 1224883); further: nearly all actives have a fitted effect of over 50% in size; further: potency means the concentration at half of the fitted maximal effect
How it was run: as §2

[10] = A CellTox Green Cytotoxicity Assay to monitor cytotoxicity in HEK293 cells - 8 hour (AID 1224884); further: nearly all actives have a fitted effect of over 35% in size
How it was run: as §1

[11] = qHTS RealTime-Glo MT Cell Viability Assay in HepG2 cells - 16 hour (AID 1224885); further: nearly all actives have a fitted effect of over 50% in size
How it was run: as §3

[12] = qHTS RealTime-Glo MT Cell Viability Assay in HEK293 cells - 24 hour (AID 1224886); further: top concentration of the series differs between compounds; nearly all actives have a fitted effect of over 50% in size
How it was run: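 Viability tracked continuously by luminescence as live cells reduce a prosubstrate for NanoLuc; HEK293 cells preincubated 5 h, compound-treated at 37 C, and read at 0, 8, 16, 24, 32 and 40 h.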

[13] = qHTS RealTime-Glo MT Cell Viability Assay in HEK293 cells - 8 hour (AID 1224887); further: top concentration of the series differs between compounds; nearly all actives have a fitted effect of over 50% in size
How it was run: as §4

[14] = A CellTox Green Cytotoxicity Assay to monitor cytotoxicity in HEK293 cells - 16 hour (AID 1224888); further: nearly all actives have a fitted effect of over 35% in size
How it was run: as §1

[15] = qHTS RealTime-Glo MT Cell Viability Assay in HepG2 cells - 0 hour (AID 1224889); further: nearly all actives have a fitted effect of over 50% in size; further: potency means the concentration at half of the fitted maximal effect
How it was run: as §3

[16] = A CellTox Green Cytotoxicity Assay to monitor cytotoxicity in HepG2 cells - 8 hour (AID 1224890); further: nearly all actives have a fitted effect of over 45% in size
How it was run: as §2

[17] = qHTS assay to identify small molecule antagonists of the estrogen receptor alpha (ER-alpha) signaling pathway using the BG1 cell line in the presence of 0.1 nM 17-beta-estradiol - cell viability counter screen (AID 1259241); further: nearly all actives have a fitted effect of over 40% in size; further: potency means the concentration at half of the fitted maximal effect
How it was run: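 Cytotoxicity counter-screen: live-cell protease activity measured by fluorescence (30 min reagent step) in the same wells. Cells were VM7Luc4E2 with endogenous ER-alpha and ERE-driven luciferase, treated 22 hr at 37C alongside 0.1 nM 17beta-estradiol final.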

[18] = qHTS assay to identify small molecule antagonists of the androgen receptor (AR) signaling pathway using the MDA cell line in the presence of 0.5 nM R1881 - cell viability counter screen (AID 1259242); further: nearly all actives have a fitted effect of over 45% in size; further: potency means the concentration at half of the fitted maximal effect
How it was run: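 Viability of MDA-kb2 cells was multiplexed with the luciferase AR readout; after 16 hr with compounds and R1881 at 0.5 nM final, CellTiter-Fluor fluorescence was recorded.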

[19] = target: Androgen receptor (Homo sapiens) (UniProt P10275); assay: qHTS assay to identify small molecule antagonists of the androgen receptor (AR) signaling pathway using the MDA cell line in the presence of 0.5 nM R1881 (AID 1259243); further: nearly all actives have a fitted effect of over 50% in size; further: potency means the concentration at half of the fitted maximal effect
How it was run: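 Reporter cells cultured without CO2 receive test chemicals, then 0.5 nM R1881 final; after 16 hr at 37C, ONE-Glo is added and light output recorded.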
On the % scale 0 is the no-effect control and ±100 the full control effect.

Androgen receptor (Homo sapiens), sequence (P10275 whole entry, looked up): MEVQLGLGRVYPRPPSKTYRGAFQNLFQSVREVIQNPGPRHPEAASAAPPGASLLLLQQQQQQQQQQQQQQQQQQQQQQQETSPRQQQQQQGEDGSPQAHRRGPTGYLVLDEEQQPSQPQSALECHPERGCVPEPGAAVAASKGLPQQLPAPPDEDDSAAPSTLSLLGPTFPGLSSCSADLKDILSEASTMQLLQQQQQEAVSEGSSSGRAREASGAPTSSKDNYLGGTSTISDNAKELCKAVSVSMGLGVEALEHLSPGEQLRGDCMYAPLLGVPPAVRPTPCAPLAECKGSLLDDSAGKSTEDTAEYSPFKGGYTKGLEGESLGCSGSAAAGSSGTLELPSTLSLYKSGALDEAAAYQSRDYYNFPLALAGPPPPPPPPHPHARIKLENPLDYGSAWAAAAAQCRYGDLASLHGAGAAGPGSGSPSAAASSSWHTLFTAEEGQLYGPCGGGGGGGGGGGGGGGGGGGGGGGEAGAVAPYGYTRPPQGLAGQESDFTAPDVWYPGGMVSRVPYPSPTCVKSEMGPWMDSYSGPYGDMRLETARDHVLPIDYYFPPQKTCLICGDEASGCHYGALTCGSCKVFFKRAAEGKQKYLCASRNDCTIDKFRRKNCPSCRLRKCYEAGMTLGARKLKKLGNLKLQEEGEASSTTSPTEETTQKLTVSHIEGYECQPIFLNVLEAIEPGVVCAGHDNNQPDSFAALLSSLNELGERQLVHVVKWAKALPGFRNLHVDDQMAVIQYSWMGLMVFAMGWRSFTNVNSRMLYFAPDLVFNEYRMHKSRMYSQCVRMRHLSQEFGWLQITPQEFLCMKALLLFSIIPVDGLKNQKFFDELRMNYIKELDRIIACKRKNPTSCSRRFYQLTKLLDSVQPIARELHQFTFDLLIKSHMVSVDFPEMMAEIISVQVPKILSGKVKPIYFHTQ

NC[C@H]1O[C@H](O[C@H]2[C@H](O)[C@@H](O[C@H]3O[C@H](CO)[C@@H](O)[C@H](N)[C@H]3O)[C@H](N)C[C@@H]2N)[C@H](O)[C@@H](O)[C@@H]1O
inactive: activity change [1] 8.95% [at 6.97 µM, hits give high values] | cytotoxicity increase [2] 10.8% [at 6.97 µM] | activity change, negative = cytotoxic [3] -15.9% [at 6.97 µM] | cytotoxicity [4] 10.9% [at 6.97 µM] | cytotoxicity increase [5] 9.32% [at 6.97 µM] | activity change, negative = cytotoxicity [6] 12.9% [at 6.97 µM] | cytotoxicity increase [7] 10.5% [at 6.97 µM] | cytotoxicity [8] 1.08% [at 6.97 µM] | cytotoxicity increase [9] 13.2% [at 6.97 µM] | cytotoxicity increase [10] 7.24% [at 6.97 µM] | activity change, negative = cytotoxic [11] 2.6% [at 6.97 µM] | activity change, negative = cytotoxicity [12] 13.6% [at 6.97 µM] | activity change, negative = cytotoxicity [13] 2.67% [at 6.97 µM] | activity change [14] 6.94% [at 6.97 µM, hits give high values] | activity change, negative = cytotoxicity [15] 17.3% [at 6.97 µM] | cytotoxicity increase [16] 21.1% [at 6.97 µM] | activity change, negative = cytotoxicity [17] 2.35% [at 8.39 µM] | viability change, negative = cytotoxic [18] 1.3% [at 8.39 µM]

CC(C)(C)c1ccc(S)cc1
inactive: Potency [1] | Potency [2] | Potency [3] | Potency [4] | Potency [5] | Potency [6] | Potency [7] | Potency [8] | Potency [9] | Potency [10] | Potency [11] | Potency [12] | Potency [13] | Potency [14] | Potency [15] | Potency [16] | Potency [17] | Potency [18]

CCCCOCCOCCOCCOCCO
inactive: Potency [1] | Potency [2] | Potency [3] | Potency [4] | Potency [5] | Potency [6] | Potency [7] | Potency [8] | Potency [9] | Potency [10] | Potency [11] | Potency [12] | Potency [13] | Potency [14] | Potency [15] | Potency [16] | Potency [17] | Potency [18]

Cc1cc(C)c(S(=O)(=O)O)cc1N=Nc1cc(S(=O)(=O)O)c2ccccc2c1O
active: Potency [17] 54.5 µM | Potency [18] 61.1 µM
inactive: Potency [1] | Potency [2] | Potency [3] | Potency [4] | Potency [5] | Potency [6] | Potency [7] | Potency [8] | Potency [9] | Potency [10] | Potency [11] | Potency [14] | Potency [15] | Potency [16] | Potency [19]

CCC(C)N(C)C(=O)c1cc2ccccc2c(-c2ccccc2Cl)n1 (configuration not stated)
inactive: Potency [1] | Potency [2] | Potency [3] | Potency [7] | Potency [8] | Potency [10] | Potency [11] | Potency [13] | Potency [14] | Potency [16] | Potency [17] | Potency [18]
active: Potency [4] 25.2 µM | Potency [5] 28.2 µM | Potency [6] 31.7 µM | Potency [9] 25.2 µM | Potency [15] 20 µM | Potency [19] 28 µM

O=C(O)/C=C/c1cnc[nH]1
inactive: Potency [1] | Potency [2] | Potency [3] | Potency [4] | Potency [5] | Potency [6] | Potency [7] | Potency [8] | Potency [9] | Potency [10] | Potency [11] | Potency [12] | Potency [13] | Potency [14] | Potency [15] | Potency [16] | Potency [17] | Potency [18]

Nc1nc(N)c2nc(CNc3ccc(C(=O)N[C@@H](CCC(=O)O)C(=O)O)cc3)cnc2n1
inactive: Potency [1] | Potency [2] | Potency [3] | Potency [4] | Potency [5] | Potency [6] | Potency [7] | Potency [8] | Potency [9] | Potency [10] | Potency [11] | Potency [12] | Potency [13] | Potency [14] | Potency [15] | Potency [16] | Potency [17] | Potency [18]

CC(C)(C)c1cc(CO)cc(C(C)(C)C)c1O
inactive: Potency [1] | Potency [2] | Potency [3] | Potency [4] | Potency [5] | Potency [6] | Potency [7] | Potency [8] | Potency [9] | Potency [10] | Potency [11] | Potency [14] | Potency [15] | Potency [16] | Potency [17] | Potency [18]

Cc1ccc(C(=O)C(C)CN2CCCCC2)cc1 (configuration not stated)
inactive: Potency [1] | Potency [2] | Potency [3] | Potency [4] | Potency [5] | Potency [6] | Potency [7] | Potency [8] | Potency [9] | Potency [10] | Potency [11] | Potency [12] | Potency [13] | Potency [14] | Potency [15] | Potency [16] | Potency [17] | Potency [18]

CC(=O)Nc1ccc(/C=N/NC(N)=S)cc1
inactive: Potency [1] | Potency [2] | Potency [3] | Potency [4] | Potency [5] | Potency [6] | Potency [7] | Potency [8] | Potency [9] | Potency [10] | Potency [11] | Potency [12] | Potency [13] | Potency [14] | Potency [15] | Potency [16] | Potency [17] | Potency [18]

O=c1c2ccccc2nnn1CCl
inactive: Potency [1] | Potency [2] | Potency [3] | Potency [4] | Potency [5] | Potency [6] | Potency [7] | Potency [8] | Potency [9] | Potency [10] | Potency [11] | Potency [12] | Potency [13] | Potency [14] | Potency [15] | Potency [16] | Potency [18]

NCc1ccccc1
inactive: Potency [1] | Potency [2] | Potency [3] | Potency [4] | Potency [5] | Potency [6] | Potency [7] | Potency [8] | Potency [9] | Potency [10] | Potency [11] | Potency [12] | Potency [13] | Potency [14] | Potency [15] | Potency [16] | Potency [17] | Potency [18]
